# This is part of a sample that, as a whole, favours compounds with a hit. Of some 83,000 tested, about 20% had one in any assay.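 Step 1: grow cells in 96-well plates. Step 2: add test compound at a single concentration. Step 3: incubate 48 h. Step 4: record percent growth.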 Unmarked numbers belong to inactive results. The source made the active and inactive calls. Rule for the calls: active = growth percent below 10; inactive = the rest.
# Legend:
# Assay in all cases: NCI-60 one-dose screen, 48 h (100 = growth as untreated, 0 = no growth, -100 = all killed)
# [1] = tested on: T-47D breast
# [2] = tested on: BT-549 breast
# [3] = tested on: MDA-MB-435 melanoma
# [4] = tested on: SW-620 colon
# [5] = tested on: MCF7 breast
# [6] = tested on: HCT-116 colon
# [7] = tested on: HCC-2998 colon
# [8] = tested on: KM12 colon
# [9] = tested on: MDA-MB-468 breast
compound,measurement,setting,value
CC(C)(C)OC(=O)N1CCC2(CC1)Oc1ccccc1[C@H]1CC(c3ccc(Br)cc3)=NN12,growth,[1]; 10 µM unless noted,37.1%
same,growth,[2]; 10 µM unless noted,78.5%
same,growth,[3]; 10 µM unless noted,81.6%
same,growth,[4]; 10 µM unless noted,83%
same,growth,[5]; 10 µM unless noted,59.9%
same,growth,[6]; 10 µM unless noted,74.1%
same,growth,[7]; 10 µM unless noted,85.6%
same,growth,[8]; 10 µM unless noted,49.9%
Cc1ccc(C2CC(c3ccc(S(=O)(=O)NCCNc4nc(N(C)C)nc(N5CCOCC5)n4)cc3)=Nc3c(N)nc(N)nc3N2)cc1 (stereo unspecified),growth,[1]; 10 µM unless noted,43.8%
same,growth,[2]; 10 µM unless noted,35.2%
same,growth,[3]; 10 µM unless noted,63.6%
same,growth,[4]; 10 µM unless noted,81.2%
same,growth,[5]; 10 µM unless noted,27.6%
same,growth,[6]; 10 µM unless noted,38.7%
same,growth,[7]; 10 µM unless noted,47.9%
same,growth,[8]; 10 µM unless noted,47.9%
COC(=O)c1cc(C(C)=O)n2c3ccccc3c3ccccc3c12,growth,[1]; 10 µM unless noted,54.6%
same,growth,[2]; 10 µM unless noted,38.5%
same,growth,[3]; 10 µM unless noted,93%
same,growth,[4]; 10 µM unless noted,89.3%
same,growth,[5]; 10 µM unless noted,59.6%
same,growth,[6]; 10 µM unless noted,50.3%
same,growth,[7]; 10 µM unless noted,91.4%
CC/C(=C(/c1ccc(O)cc1)c1ccc(OCCN(C)C(=O)COCCOCCNC(=O)c2ccc3c(c2)CN([C@@H]2CCC(=O)NC2=O)C3=O)cc1)c1ccccc1,growth,[1]; 1 µM,28.6%
same,growth,[1]; 10 µM,33.4%
same,growth,[2]; 1 µM,5.04% (active)
same,growth,[2]; 10 µM,43.1%
same,growth,[3]; 1 µM,101%
same,growth,[3]; 10 µM,97%
same,growth,[4]; 1 µM,81.5%
same,growth,[4]; 10 µM,60.6%
same,growth,[5]; 1 µM,26.3%
same,growth,[5]; 10 µM,18.9%
same,growth,[6]; 1 µM,97.9%
same,growth,[6]; 10 µM,102%
same,growth,[7]; 1 µM,97.6%
same,growth,[7]; 10 µM,82.8%
same,growth,[8]; 1 µM,98.9%
same,growth,[8]; 10 µM,95.5%
same,growth,[9]; 1 µM,5.9% (active)
same,growth,[9]; 10 µM,-23.9% (active)
Fc1ccc(Nc2nnc(-c3c[nH]c4ccccc34)o2)cc1,growth,[1]; 10 µM unless noted,47.2%
same,growth,[2]; 10 µM unless noted,67.3%
same,growth,[3]; 10 µM unless noted,89.8%
same,growth,[4]; 10 µM unless noted,100%
same,growth,[5]; 10 µM unless noted,49.9%
same,growth,[6]; 10 µM unless noted,90.3%
same,growth,[7]; 10 µM unless noted,98.5%
same,growth,[8]; 10 µM unless noted,64.4%
N#CC1=C(c2ccco2)Nc2c(c(-c3ccccc3)nn2-c2ccccc2)C12C(=O)Nc1ccc(Br)cc12 (stereo unspecified),growth,[1]; 10 µM unless noted,48.5%
same,growth,[2]; 10 µM unless noted,70.4%
same,growth,[3]; 10 µM unless noted,59.8%
same,growth,[4]; 10 µM unless noted,46.3%
same,growth,[5]; 10 µM unless noted,39.8%
same,growth,[6]; 10 µM unless noted,5.08% (active)
same,growth,[7]; 10 µM unless noted,91.8%
same,growth,[8]; 10 µM unless noted,66.4%
COc1ccc(N=Nc2c(N)nn3c(N)c(C#N)c(-c4ccc(C)cc4)nc23)cc1,growth,[1]; 10 µM unless noted,7.1% (active)
same,growth,[2]; 10 µM unless noted,56.2%
same,growth,[3]; 10 µM unless noted,56.6%
same,growth,[4]; 10 µM unless noted,67.2%
same,growth,[5]; 10 µM unless noted,12.5%
same,growth,[6]; 10 µM unless noted,45.4%
same,growth,[7]; 10 µM unless noted,73%
same,growth,[8]; 10 µM unless noted,43.5%
Nc1nc(-c2ccccc2)c(N=Nc2ccc(Cl)cc2Cl)s1,growth,[1]; 10 µM unless noted,25.4%
same,growth,[2]; 10 µM unless noted,-47.2% (active)
same,growth,[3]; 10 µM unless noted,-51.7% (active)
same,growth,[4]; 10 µM unless noted,-59.7% (active)
same,growth,[5]; 10 µM unless noted,-28.9% (active)
same,growth,[6]; 10 µM unless noted,-80.6% (active)
same,growth,[7]; 10 µM unless noted,-87.7% (active)
same,growth,[8]; 10 µM unless noted,-70.8% (active)
same,growth,[9]; 10 µM unless noted,-63.3% (active)
COC(=O)c1c(C(=O)OC)c2ccc3c4ccccc4ccc3n2c1C(=O)OC,growth,[1]; 10 µM unless noted,93.7%
same,growth,[2]; 10 µM unless noted,113%
same,growth,[3]; 10 µM unless noted,98.7%
same,growth,[4]; 10 µM unless noted,111%
same,growth,[5]; 10 µM unless noted,85.4%
same,growth,[6]; 10 µM unless noted,97.7%
same,growth,[7]; 10 µM unless noted,107%
same,growth,[8]; 10 µM unless noted,103%
COc1ccc(-c2nc3ccc(-c4nnc(SCc5ccccc5)o4)cc3[nH]2)cc1OC,growth,[1]; 10 µM unless noted,32.4%
same,growth,[2]; 10 µM unless noted,49.7%
same,growth,[3]; 10 µM unless noted,40%
same,growth,[4]; 10 µM unless noted,15.9%
same,growth,[5]; 10 µM unless noted,21.7%
same,growth,[6]; 10 µM unless noted,8.42% (active)
same,growth,[7]; 10 µM unless noted,63.2%
same,growth,[8]; 10 µM unless noted,61.2%
CC/C(=C(\c1ccc(O)cc1)c1ccc(OCCN(C)C(=O)COCCNC(=O)Cc2ccc3c(c2)CN([C@@H]2CCC(=O)NC2=O)C3=O)cc1)c1ccccc1,growth,[1]; 1 µM,15.5%
same,growth,[1]; 10 µM,7.16% (active)
same,growth,[2]; 1 µM,-25.9% (active)
same,growth,[2]; 10 µM,-22.3% (active)
same,growth,[3]; 1 µM,97%
same,growth,[3]; 10 µM,59.2%
same,growth,[4]; 1 µM,57.5%
same,growth,[4]; 10 µM,23.8%
same,growth,[5]; 1 µM,33.4%
same,growth,[5]; 10 µM,20%
same,growth,[6]; 1 µM,94.2%
same,growth,[6]; 10 µM,99.6%
same,growth,[7]; 1 µM,64.5%
same,growth,[7]; 10 µM,30.2%
same,growth,[8]; 1 µM,94.3%
same,growth,[8]; 10 µM,47.5%
same,growth,[9]; 1 µM,-11.7% (active)
same,growth,[9]; 10 µM,-28.3% (active)
Cn1cc(-c2cc(N)n3nc(-c4c[nH]c5ccccc45)cc3n2)c2cc(Br)ccc21,growth,[1]; 10 µM unless noted,-82.7% (active)
same,growth,[2]; 10 µM unless noted,-58% (active)
same,growth,[3]; 10 µM unless noted,-79% (active)
same,growth,[4]; 10 µM unless noted,-84.3% (active)
same,growth,[5]; 10 µM unless noted,-73.9% (active)
same,growth,[6]; 10 µM unless noted,-77.7% (active)
same,growth,[7]; 10 µM unless noted,-77% (active)
same,growth,[8]; 10 µM unless noted,-79.3% (active)
same,growth,[9]; 10 µM unless noted,-80.8% (active)
Cc1ccc(Nc2nnc(-c3c[nH]c4ccccc34)o2)c(C)c1,growth,[1]; 10 µM unless noted,44.3%
same,growth,[2]; 10 µM unless noted,29.6%
same,growth,[3]; 10 µM unless noted,-41.8% (active)
same,growth,[4]; 10 µM unless noted,30.9%
same,growth,[5]; 10 µM unless noted,14.3%
same,growth,[6]; 10 µM unless noted,1.32% (active)
same,growth,[7]; 10 µM unless noted,-13.6% (active)
same,growth,[8]; 10 µM unless noted,7.83% (active)
same,growth,[9]; 10 µM unless noted,-17% (active)

# From PubChem BioAssay (NCI)
